Values without a mark were called inactive. The source made the active and inactive calls.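 Rule for the calls, unless noted: active = mean inhibition above 46.5%, the solvent-only control mean plus 3 SD; inactive = the rest.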
How the values were obtained:
[1] = tested on: transactivating tegument protein VP16 (Human herpesvirus 1); assay: compounds suppressing VP16-driven luciferase signal – cell-based, luminescence, single concentration, counter-screen for SRC2 inhibitor project (AID 652007; in the data active = inhibition above about 36%); details: cell-based VP16 transactivation luciferase reporter, at 8.9 µM, stronger effect = higher value
[2] = target: Nuclear receptor coactivator 2 (Homo sapiens) (UniProt Q15596); assay: inhibition of GAL4-SRC2 driven luciferase expression – cell-based, luminescence, HEK293, triplicate, confirmation (AID 652008); details: HEK293 GAL4-SRC2 luciferase reporter, at 8.9 µM, stronger effect = higher value;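 note: 0% = DMSO-treated cells and 100% = Gossypol at 36 µM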
Chain of Nuclear receptor coactivator 2 (Homo sapiens) (Q15596 whole entry, looked up, the tested form may be a part): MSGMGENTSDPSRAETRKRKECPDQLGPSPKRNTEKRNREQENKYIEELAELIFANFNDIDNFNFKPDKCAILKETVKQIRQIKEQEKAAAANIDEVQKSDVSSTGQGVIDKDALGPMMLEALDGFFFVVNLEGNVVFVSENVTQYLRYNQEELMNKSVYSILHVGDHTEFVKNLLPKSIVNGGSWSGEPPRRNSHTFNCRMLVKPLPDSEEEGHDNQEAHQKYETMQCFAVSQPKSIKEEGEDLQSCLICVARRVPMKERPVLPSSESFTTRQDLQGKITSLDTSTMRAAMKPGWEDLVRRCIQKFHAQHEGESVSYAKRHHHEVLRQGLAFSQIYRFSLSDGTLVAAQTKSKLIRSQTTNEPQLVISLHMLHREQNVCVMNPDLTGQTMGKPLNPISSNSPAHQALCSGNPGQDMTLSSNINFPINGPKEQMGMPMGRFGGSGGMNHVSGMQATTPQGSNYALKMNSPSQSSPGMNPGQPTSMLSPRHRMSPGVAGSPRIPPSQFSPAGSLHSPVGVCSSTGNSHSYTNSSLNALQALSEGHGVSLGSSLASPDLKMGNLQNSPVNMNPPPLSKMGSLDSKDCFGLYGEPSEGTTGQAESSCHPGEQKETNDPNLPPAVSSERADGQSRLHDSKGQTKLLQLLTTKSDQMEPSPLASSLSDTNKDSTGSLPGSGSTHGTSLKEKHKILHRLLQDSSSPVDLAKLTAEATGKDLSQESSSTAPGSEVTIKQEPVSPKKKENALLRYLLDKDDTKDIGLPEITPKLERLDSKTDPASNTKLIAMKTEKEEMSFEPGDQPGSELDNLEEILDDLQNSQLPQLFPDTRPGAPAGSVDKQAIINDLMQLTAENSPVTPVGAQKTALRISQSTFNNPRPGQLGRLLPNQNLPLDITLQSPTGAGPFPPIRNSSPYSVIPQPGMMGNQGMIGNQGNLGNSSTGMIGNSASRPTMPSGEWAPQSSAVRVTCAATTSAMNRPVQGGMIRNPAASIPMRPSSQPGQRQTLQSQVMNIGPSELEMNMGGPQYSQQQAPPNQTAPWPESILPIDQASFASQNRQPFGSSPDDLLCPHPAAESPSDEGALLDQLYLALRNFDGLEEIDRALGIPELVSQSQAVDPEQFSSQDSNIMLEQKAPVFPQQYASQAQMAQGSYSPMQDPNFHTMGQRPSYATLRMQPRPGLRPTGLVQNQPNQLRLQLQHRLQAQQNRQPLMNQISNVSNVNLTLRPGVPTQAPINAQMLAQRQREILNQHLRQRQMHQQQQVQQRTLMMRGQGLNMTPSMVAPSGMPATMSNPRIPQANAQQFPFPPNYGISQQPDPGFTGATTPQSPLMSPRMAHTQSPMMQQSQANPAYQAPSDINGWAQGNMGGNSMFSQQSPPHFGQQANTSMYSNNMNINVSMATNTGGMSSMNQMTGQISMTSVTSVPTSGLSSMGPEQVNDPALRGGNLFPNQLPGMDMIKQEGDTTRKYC

## O=C(O)CCSc1nc2ccccc2s1
[1]
  inhibition: 40.8% (active)
[2]
  inhibition: 58.5% (active)

## O=C(CCCN1C(=O)/C(=C/c2ccccc2Cl)SC1=S)Nc1ccccn1
[1]
  inhibition: 25.5%
[2]
  inhibition: 43.8%

## CCCNC(=O)C[C@H]1C[C@H]2c3cc(NC(=O)Nc4ccc(F)cc4)ccc3O[C@H]2[C@@H](CO)O1
[1]
  inhibition: 4.81%
[2]
  inhibition: -7.94%

## CCNC(=O)NC(=O)C(C)OC(=O)CCCSc1nc2ccccc2s1 (centres undefined)
[1]
  inhibition: 14.4%
[2]
  inhibition: 22.5%

## COc1ccc(O)c(/C=N/NC(=O)c2ccc(CSc3nc(C)cc(C)n3)cc2)c1
[1]
  inhibition: 0.19%
[2]
  inhibition: 26.4%

## COCCNC(=O)/C(C#N)=C/c1cc(C(C)C)c(OC)cc1C
[1]
  inhibition: -4.35%
[2]
  inhibition: 16.8%

## Cc1cccc(C(=O)N2CCC(Cc3ccccc3)CC2)c1[N+](=O)[O-]
[1]
  inhibition: 14.4%
[2]
  inhibition: 38.3%

## O=S(=O)(Nc1cc(Sc2cccc3cccnc23)c(O)c2ccccc12)c1ccccc1
[1]
  inhibition: 97.2% (active)
[2]
  inhibition: 98.7% (active)

## Cc1nnc(SCC2=C(C(=O)O)N3C(=O)C(NC(=O)Cn4nc(C)c(Cl)c4C)C3SC2)s1 (centres undefined)
[1]
  inhibition: -2.47%
[2]
  inhibition: -7.12%

## Cc1ccc([N+](=O)[O-])cc1N(CC(=O)Nc1ccc(S(=O)(=O)Nc2cccc(C(F)(F)F)c2)cc1)S(C)(=O)=O
[1]
  inhibition: -13.7%
[2]
  inhibition: -3.19%

## CC(C)(C)C(=O)Nc1nnc(CSCc2ccccc2F)s1
[1]
  inhibition: -20.9%
[2]
  inhibition: 9.89%

## Cc1cc(C)cc(NC(=O)Nc2cc(S(=O)(=O)N(C)C)ccc2C)c1
[1]
  inhibition: -9.93%
[2]
  inhibition: -21.3%

— PubChem BioAssay
